Reference: PubChem BioAssay AID449739 (Vanderbilt High Throughput Screening Facility, 2010)
Among all 100,000 compounds or so, about 4,200 (4.2%) were called active.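 Rule for the calls: active = single-dose well whose peak fluorescence ratio is a statistical outlier from its plate by either plate-standardised score or position-corrected B-score; inactive = the rest.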 The list comes from a sample in which actives are over-represented; it also holds similar structures and randomly drawn compounds.

Target: Voltage-dependent T-type calcium channel subunit alpha-1H (Homo sapiens) (UniProt O95180)
Sequence (O95180 whole entry, looked up): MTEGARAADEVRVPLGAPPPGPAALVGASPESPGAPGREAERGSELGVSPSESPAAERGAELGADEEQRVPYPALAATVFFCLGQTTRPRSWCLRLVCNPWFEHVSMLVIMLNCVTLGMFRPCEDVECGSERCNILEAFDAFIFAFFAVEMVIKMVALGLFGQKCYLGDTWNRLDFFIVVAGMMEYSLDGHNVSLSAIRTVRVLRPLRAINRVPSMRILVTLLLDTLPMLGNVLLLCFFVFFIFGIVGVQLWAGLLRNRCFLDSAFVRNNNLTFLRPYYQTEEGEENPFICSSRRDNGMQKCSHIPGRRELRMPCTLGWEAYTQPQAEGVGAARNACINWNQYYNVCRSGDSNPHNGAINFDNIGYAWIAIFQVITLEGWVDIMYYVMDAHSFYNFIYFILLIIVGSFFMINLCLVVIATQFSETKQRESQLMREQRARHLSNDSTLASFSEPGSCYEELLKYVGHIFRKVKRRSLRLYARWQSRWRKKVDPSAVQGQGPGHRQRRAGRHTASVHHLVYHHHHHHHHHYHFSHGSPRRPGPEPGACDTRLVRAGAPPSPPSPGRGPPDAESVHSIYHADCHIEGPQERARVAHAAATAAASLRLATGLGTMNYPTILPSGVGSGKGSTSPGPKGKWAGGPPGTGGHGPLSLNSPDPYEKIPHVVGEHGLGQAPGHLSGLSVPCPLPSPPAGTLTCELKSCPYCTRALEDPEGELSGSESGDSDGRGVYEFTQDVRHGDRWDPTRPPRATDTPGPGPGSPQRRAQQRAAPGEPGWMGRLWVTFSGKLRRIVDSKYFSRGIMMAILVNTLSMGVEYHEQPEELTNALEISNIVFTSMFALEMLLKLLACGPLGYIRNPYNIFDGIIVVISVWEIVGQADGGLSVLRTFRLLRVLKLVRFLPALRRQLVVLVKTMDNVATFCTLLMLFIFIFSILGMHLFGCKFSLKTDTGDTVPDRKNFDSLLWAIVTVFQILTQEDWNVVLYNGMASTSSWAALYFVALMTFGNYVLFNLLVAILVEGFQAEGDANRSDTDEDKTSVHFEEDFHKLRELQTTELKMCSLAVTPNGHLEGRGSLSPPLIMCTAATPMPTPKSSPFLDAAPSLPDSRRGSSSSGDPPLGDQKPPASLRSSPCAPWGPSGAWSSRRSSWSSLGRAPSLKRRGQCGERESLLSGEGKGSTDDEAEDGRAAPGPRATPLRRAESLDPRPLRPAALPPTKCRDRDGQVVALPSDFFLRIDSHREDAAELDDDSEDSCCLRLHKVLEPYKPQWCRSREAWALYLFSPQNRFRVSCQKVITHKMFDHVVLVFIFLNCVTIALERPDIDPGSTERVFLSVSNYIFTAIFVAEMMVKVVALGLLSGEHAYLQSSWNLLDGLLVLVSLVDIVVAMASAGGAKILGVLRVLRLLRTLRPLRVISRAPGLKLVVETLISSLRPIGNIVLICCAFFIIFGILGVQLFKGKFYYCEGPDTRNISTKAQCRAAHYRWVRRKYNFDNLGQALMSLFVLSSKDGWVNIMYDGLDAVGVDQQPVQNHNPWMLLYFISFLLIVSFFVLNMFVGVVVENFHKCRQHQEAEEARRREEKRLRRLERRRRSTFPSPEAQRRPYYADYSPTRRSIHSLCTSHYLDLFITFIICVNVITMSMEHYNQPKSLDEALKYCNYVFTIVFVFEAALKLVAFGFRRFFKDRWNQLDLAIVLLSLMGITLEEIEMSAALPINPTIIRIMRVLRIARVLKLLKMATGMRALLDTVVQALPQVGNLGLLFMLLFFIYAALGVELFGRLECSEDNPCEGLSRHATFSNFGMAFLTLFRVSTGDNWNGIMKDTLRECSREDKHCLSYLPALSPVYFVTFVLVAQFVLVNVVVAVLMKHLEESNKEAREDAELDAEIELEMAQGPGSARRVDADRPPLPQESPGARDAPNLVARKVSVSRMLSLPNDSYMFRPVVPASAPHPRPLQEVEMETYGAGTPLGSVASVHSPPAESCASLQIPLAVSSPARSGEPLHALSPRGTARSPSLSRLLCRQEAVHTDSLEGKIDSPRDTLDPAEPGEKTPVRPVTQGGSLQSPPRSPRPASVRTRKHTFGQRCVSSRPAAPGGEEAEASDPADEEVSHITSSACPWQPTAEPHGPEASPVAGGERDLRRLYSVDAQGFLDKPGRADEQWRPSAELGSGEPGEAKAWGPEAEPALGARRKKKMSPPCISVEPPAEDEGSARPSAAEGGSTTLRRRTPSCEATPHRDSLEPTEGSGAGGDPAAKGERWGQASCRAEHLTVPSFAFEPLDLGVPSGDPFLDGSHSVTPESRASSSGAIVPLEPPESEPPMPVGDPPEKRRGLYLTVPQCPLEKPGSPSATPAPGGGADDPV
Test: Cav3.2 calcium influx blockers – cell-based, Fluo-4 calcium fluorescence, FDSS, MLSMR library, primary screen (AID 449739)
Settings: Cav3.2-expressing cells, at 10 µM, stronger effect = lower value

Row | Compound | B-score
1 | NCC(O)c1ccc(O)cc1 (stereo not given) | 1.98 (inactive)
2 | COC(=O)C1=C(c2ccccc2)C[C@@H]2CC[C@H]1N2C(=O)NCc1ccco1 | 0.641 (inactive)
3 | COc1ccc2c(c1O)-c1cccc3c1[C@@H](C2)N(C)CC3 | -2.61 (inactive)
4 | C[N+]1(C)CCOC(O)(c2ccc(-c3ccc(C4(O)C[N+](C)(C)CCO4)cc3)cc2)C1 (stereo not given) | 0.445 (inactive)
5 | Cc1ccc(N(C)C(=O)Oc2cccc3ccc(C)nc23)cc1 | -6.07 (active)
6 | CCCC[N+]1(C)C2CC(OC(=O)C(CO)c3ccccc3)CC1C1OC12 (stereo not given) | -0.292 (inactive)
7 | O=C(COc1ccc2ccccc2c1)N1CCN(Cc2ccncc2)CC1 | 0.31 (inactive)
8 | CCCCCn1c(=O)c(C(=O)Nc2c(C)n(C)n(-c3ccccc3)c2=O)c(O)c2ccccc21 | -7.21 (active)
9 | CC(C)(C)[C@]1(O)C[C@@H]2OC(=O)C[C@@]23C(=O)O[C@@H]2OC(=O)[C@H](O)[C@]213 | 0.0998 (inactive)
10 | CCOC(=O)c1c(N)n(CCN2CCOCC2)c2nc3ccccc3nc12 | 0.618 (inactive)
11 | COC(=O)C1=C(c2cc3ccccc3s2)C[C@@H]2CC[C@H]1N2C(=O)NCc1cccc2ccccc12 | -4.11 (active)
12 | COC(=O)C1=C(c2ccccc2)C[C@@H]2CC[C@H]1N2C(=O)N1CCCCC1 | 0.364 (inactive)
13 | COc1ccc2c(c1)[C@]13CCCCC1C(C2)N(C)CC3 (stereo not given in full) | 1.06 (inactive)
14 | CC(C)(C)c1ccc(CN2C(=O)CN=C(c3ccccc3)c3ccccc32)cc1 | -5.08 (active)
15 | COC(=O)C1=C(c2cc3ccccc3o2)C[C@@H]2CC[C@H]1N2C(=O)NC1CCCCC1 | -0.929 (inactive)
16 | COc1cc(Cn2c(N)c(C(=O)NCc3ccco3)c3nc4ccccc4nc32)cc(OC)c1OC | -1.47 (active)
17 | COC(=O)C1=C(c2cc3ccccc3s2)C[C@@H]2CC[C@H]1N2C(=O)NC(C)C | 0.726 (inactive)
18 | CCCCn1c(O)c(C(CC)=NCc2ccco2)c(=O)[nH]c1=O | -0.626 (inactive)
19 | COc1c(O)ccc2c1-c1c3c(cc4c1C(C2)N(C)CC4)OCO3 (stereo not given) | 0.137 (inactive)
20 | CN(C)C(=O)NC(O)C(Cl)(Cl)Cl (stereo not given) | -0.859 (inactive)
21 | CC[C@H]1CC2CN3CCc4c([nH]c5ccccc45)C(C(=O)OC)(C2)C13 (stereo not given in full) | -1.28 (inactive)
22 | C=CC12CN(C)[C@@H]3C4CO[C@H](C[C@H]41)[C@]1(C(=O)Nc4ccccc41)[C@@H]32 (stereo not given in full) | -0.174 (inactive)
23 | CCCCCn1c(=O)c(C(=O)NCc2ccccn2)c(O)c2ccccc21 | -1.65 (inactive)
24 | C[C@@]1([C@@H](NP(=O)(c2ccccc2)c2ccccc2)c2ccccc2)C[C@H]1CCO | -0.319 (inactive)
25 | COC(=O)C1=C(c2cc3ccccc3s2)C[C@@H]2CC[C@H]1N2C(=O)NCCO | 0.584 (inactive)
26 | CNCC(O)c1cc(F)c(OCc2ccccc2)c(OCc2ccccc2)c1F (stereo not given) | -0.0158 (inactive)
27 | CCC(=NCCCO)c1c(O)n(-c2ccc(OC)cc2)c(=O)[nH]c1=O | -0.0478 (inactive)
28 | CC1C2Cn3c(nc4ccccc43)C1N(C)O2 (stereo not given) | 0.301 (inactive)
29 | CCCCCCN=C(CC)c1c(O)n(CCCC)c(=O)[nH]c1=O | -6.91 (active)
30 | CCOC(=O)c1c(N)n(Cc2ccccc2)c2nc3ccccc3nc12 | -0.856 (inactive)
